tim10-1 inh: growth inhibitors of tim10-1 mutant yeast, primary screen, luminescence, uHTS | S. cerevisiae tim10-1 ts strain growth, BacTiter-Glo, 24 h | inhibition, % at 20 µM | 2.2% of 330,000 active | AID 463190, 2010;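 active means inhibition of at least 40%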;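 further: mutant grown at 25 °C; 0% = DMSO wells with yeast and 100% = wells holding no yeast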
Yeast superoxide: reduction of superoxide in aged yeast, primary screen, HTS | superoxide response (% of plate mean), % at 10 µM | S. cerevisiae aged cells, superoxide DHE fluorescence; active compounds read low | AID 2690, 2010 | 0.18% of 330,000 active;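 active means superoxide response under a set limit, about three screen SD below normal, cut at about 65% in these data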;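 further: yeast aged for seven days with compound at 30 °C before DHE staining; 100% = average MFI of all compound-treated wells on the plate with controls excluded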
TIM10 inh: growth inhibitors of isogenic TIM10 control yeast, primary screen, counter-screen for tim10-1 yeast inhibitor project, luminescence, uHTS | S. cerevisiae TIM10 strain growth, BacTiter-Glo luminescence, 24 h | inhibition, % at 10 µM | 1.4% of 330,000 active;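 active means inhibition of 40% or more at the single tested concentration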;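 further: wild-type TIM10 isogenic control strain grown at permissive 25 °C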
tim23-1 inh: growth inhibitors of tim23-1 mutant yeast, primary screen, luminescence, uHTS; S. cerevisiae tim23-1 growth, BacTiter-Glo luminescence, 24 h; inhibition, % at 20 µM; 1.3% of 330,000 active; AID 463212, 2010;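 active means growth inhibition of the mutant yeast at or above 50%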;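 further: temperature-sensitive mutant grown at 25 °C; plate controls were DMSO-treated mutant yeast for no effect and medium wells lacking yeast for full effect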
NLRP3 yeast inh: NALP3 inflammasome inhibitors in reconstituted yeast, primary screen, luminescence, uHTS; Yeast reconstituted NLRP3/ASC/caspase-1, beta-gal luminescence, 24 h; inhibition, % at 10 µM; 0.39% of 330,000 active;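 active means inhibition of 50% or more; inactive means inhibition below 50%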;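 further: plate controls were induced DMSO wells for no effect and uninduced yeast grown without galactose for full effect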
tim10-1 conf: growth inhibitors of tim10-1 mutant yeast, confirmation, single concentration, luminescence, S. cerevisiae; inhibition, % at 20 µM; shares compounds with tim10-1 inh; AID 463213, 2010; S. cerevisiae tim10-1 ts strain growth, BacTiter-Glo, 24 h; 56% of 7,400 active;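 active means inhibition of yeast growth at or above a set limit in either of two repeat tests at 20 µM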;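 further: tim10-1 mutant grown at permissive 25 °C to find synthetic lethal compounds; 0% = DMSO yeast wells and 100% = medium wells without yeast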
TIM10 conf: growth inhibitors of wild-type TIM10 yeast, confirmation, counter-screen for tim10-1 synthetic lethality project, single concentration, luminescence, S. cerevisiae | shares compounds with TIM10 inh | S. cerevisiae tim10 strain growth, BacTiter-Glo luminescence, 24 h | inhibition, % at 10 µM | 63% of 4,600 active;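 active means inhibition of yeast growth at or above a set limit in either of two replicates at 10 µM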;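 further: this counterscreen used the strain with wild-type TIM10; 0% = yeast with DMSO and 100% = medium wells lacking yeast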
tim23-1 conf: tim23-1 mutant yeast growth inhibitors, confirmation, luminescence, single concentration | shares compounds with tim23-1 inh | S. cerevisiae tim23-1 growth, BacTiter-Glo luminescence, 24 h | inhibition, % at 20 µM | 83% of 4,400 active | AID 463218, 2010;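 active means inhibition above about 39% in either of two replicate wells at 20 µM, limit read from the data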;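 further: temperature-sensitive tim23-1 mutant grown at 25 °C; 0% = DMSO wells with yeast and 100% = medium wells without yeast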
Active calls of the source: *. Only some compounds are listed: those with a hit (about 3.8% of all), similar ones and a draw of the others.

COCCNc1c(-c2ccc(OC)cc2)nc2ccc(Cl)cn12 was read as tim10-1 inh 31, Yeast superoxide 106, TIM10 inh 12, tim23-1 inh 26 and NLRP3 yeast inh 26.
Screening COc1ccc(C(C[N+](=O)[O-])c2c(-c3ccccc3)cc3ccccn23)c(OC)c1 (configuration not stated) returned tim10-1 inh 70*, Yeast superoxide 99, TIM10 inh 60*, tim23-1 inh 73*, NLRP3 yeast inh 13, tim10-1 conf 67*, TIM10 conf 67* and tim23-1 conf 91*.
Cc1cc(C)nc(SCC(=O)OCC(=O)N(C)c2c(N)n(Cc3ccccc3)c(=O)[nH]c2=O)n1 was read as tim10-1 inh 1, Yeast superoxide 103, TIM10 inh 1, tim23-1 inh 13 and NLRP3 yeast inh 10.
Screening CC1CCc2nc(NC(=O)CN3CCN(c4ccc(F)cc4)CC3)sc2C1 (configuration not stated) returned tim10-1 inh 51*, Yeast superoxide 96, TIM10 inh 28, tim23-1 inh 55*, NLRP3 yeast inh 22, tim10-1 conf 28 and tim23-1 conf 37.
O=C1/C(=C/c2ccccn2)COc2ccccc21 was read as tim10-1 inh 54*, Yeast superoxide 115, TIM10 inh 64*, tim23-1 inh 76*, NLRP3 yeast inh -1, tim10-1 conf 68*, TIM10 conf 75* and tim23-1 conf 72*.
CCN(CC)C(=N)/C(C#N)=N/Nc1ccccc1 was read as tim10-1 inh 3, Yeast superoxide 91, TIM10 inh 0, tim23-1 inh 0 and NLRP3 yeast inh 10.
Cc1ccc(C(=O)NC(=S)NNC(=O)c2ccccc2[N+](=O)[O-])cc1 was read as tim10-1 inh 47*, Yeast superoxide 106, TIM10 inh 47*, tim23-1 inh 61*, NLRP3 yeast inh 11, tim10-1 conf 42*, TIM10 conf 61* and tim23-1 conf 49*.
For COc1cccc(-c2nnc3sc(-c4ccccc4)nn23)c1 the results were tim10-1 inh 22, Yeast superoxide 88, TIM10 inh 3, tim23-1 inh 40 and NLRP3 yeast inh 32.
COc1ccc2nc(NC(=O)c3ccoc3C)sc2c1 was read as tim10-1 inh 58*, Yeast superoxide 101, TIM10 inh 47*, tim23-1 inh 55*, NLRP3 yeast inh 35, tim10-1 conf 59*, TIM10 conf 32* and tim23-1 conf 61*.
`Cc1ccc(NC(=O)CSc2nc(N)c3c4c(sc3n2)CSC(C)(C)C4)cc1` gave tim10-1 inh 10, Yeast superoxide 115, TIM10 inh 3, tim23-1 inh -12 and NLRP3 yeast inh 24.
For COc1ccc(S(=O)(=O)NNC(=O)c2ccccc2-n2cccc2)cc1 the results were tim10-1 inh 19, Yeast superoxide 97, TIM10 inh 24, tim23-1 inh 6 and NLRP3 yeast inh 24.
For O=C(ON=C1CCN(c2ccc([N+](=O)[O-])cc2)CC1)c1ccccc1 the results were tim10-1 inh 47*, Yeast superoxide 103, TIM10 inh 52*, tim23-1 inh 64*, NLRP3 yeast inh 14, tim10-1 conf 24, TIM10 conf 60* and tim23-1 conf 60*.
Cc1ccc(/C(N)=N/OC(=O)c2cccs2)cc1 was read as tim10-1 inh 48*, Yeast superoxide 108, TIM10 inh 80*, tim23-1 inh 73*, NLRP3 yeast inh 9, tim10-1 conf 60*, TIM10 conf 88* and tim23-1 conf 24.
O=C(Nc1cccc(Cl)c1)c1ccc(Cn2cc(Cl)cn2)cc1 was read as tim10-1 inh 60*, Yeast superoxide 95, TIM10 inh 73*, tim23-1 inh 68*, NLRP3 yeast inh 50, tim10-1 conf 47*, TIM10 conf 17 and tim23-1 conf 76*.

Compound activity: PubChem BioAssay, several laboratories
